From paper PMC4552634, “A New Set of Chemical Starting Points with Plasmodium falciparum Transmission-Blocking Potential for Antimalarial Drug Discovery” (PLoS ONE, 2015)
Read-outs that look alike come from different tables or passages of the source. The campaign covered roughly 13,000 compounds. About 3,200 (25%) showed an effect of 50% or more. This is one part of the list.

System: P. falciparum stage V gametocytes
Design: BacTiter-Glo ATP luminescence viability of purified stage V gametocytes in 384-well plates, per cent inhibition versus DMSO
Conditions: 48 h, 5 µM, inhibitor

| SMILES | % Inhibition [%] | % Inhibition (% Inhibition) [%] |
| --- | --- | --- |
| COCCOc1cccc(CN2CCC(c3cc4nc(C)cc(C(F)(F)F)n4n3)C2)c1 (stereo not drawn) [TCMDC-134506] | -5.307 | – |
| O=C(Nc1ccc(OC2CCN(Cc3ccccc3)CC2)c(Cl)c1)c1ccsc1 [TCMDC-133989] | 12.12 | – |
| c1cc(CNCC2CCCO2)cc(-c2cccc(-c3nc4ccccc4[nH]3)c2)c1 (stereo not drawn) [TCMDC-133090] | 0.6072 | – |
| COc1ccc2ccc(F)c(CCN3CCC(NCc4cc5c(cn4)OCCO5)CC3)c2n1 [TCMDC-136226] | 1.241 | – |
| CC(C)Cn1ccc2c3c(N)nc(N)nc3ccc21 [TCMDC-137997] | 21 | – |
| COc1cc(C=C(C2=NC(=O)CS2)c2nc3cccnc3n2C)ccc1O [TCMDC-135917] | -7.7 | – |
| N#Cc1nc2ccc(OCCN(Cc3ccccc3C(F)(F)F)c3ccc(C#N)c(C(F)(F)F)c3)cc2s1 [TCMDC-132798] | 33.49 | – |
| COc1ccc2nc3cc(Cl)ccc3c(NCCCO)c2c1 [TCMDC-124144] | 20.12 | – |
| Cc1cccc2[nH]c(-c3cccc(-c4cccc(NC(=O)c5ccc(=O)[nH]n5)c4)c3)nc12 [TCMDC-137033] | -59.71 | – |
| CC(C)COc1ccc(Cl)cc1Cc1nc(-c2nc3ccc(CN4CCN(C)CC4)cc3[nH]2)co1 [TCMDC-136812] | 12.89 | – |
| C/C=C/COc1ccc(-c2c(C)[nH]c(C)c(Cl)c2=O)cc1 [TCMDC-134729] | 76.24 | – |
| CCCCOC(=O)C1=C(C)NC2=C(C(=O)CC(c3ccc(OC)c(OC)c3)C2)C1c1ccc(O)cc1 (stereo not drawn) [TCMDC-125635] | 28.36 | – |
| CNS(=O)(=O)c1ccc(NC(=O)c2cc(-c3cccnc3)nc3ccc(Br)cc23)cc1 [TCMDC-125216] | -3.498 | – |
| O=C(/C=C/c1ccc(Cl)c(Cl)c1)N1CCN(C(=O)Nc2cccc(C(F)(F)F)c2)CC1 [TCMDC-135944] | -35.14 | – |
| COc1ccc(-c2ccc(NC(=O)c3ccc(Cl)cc3)cc2)cc1CN(C)CCO [TCMDC-132513] | 86.93 | – |
| O=C(NC1CCCCC1)N(Cc1ccccc1-c1ccc(CNCCc2ccccc2)cc1)C1CCN(Cc2ccccc2)CC1 [TCMDC-140625] | 106.9 | – |
| N#Cc1ccccc1C1CCN(C2CCC(Nc3cc(-c4cccnc4)ccn3)CC2)CC1 (stereo not shown) [TCMDC-134834] | -2.713 | – |
| Cc1cccc2[nH]c(-c3ccc(-c4ccc(CN5CCN(CCO)CC5)cc4)cc3)nc12 [TCMDC-133033] | 4.83 | – |
| CCN(CCCN1CCCCC1)c1cc(C)nc(Nc2ccc(OC)cc2)n1 [TCMDC-132430] | -5.018 | – |
| CCCCC(CCCC)CN1C(=O)C(c2ccccc2)(c2ccccc2)N=C1N [TCMDC-136878] | -47.08 | – |
| Cc1cccc2[nH]c(-c3cccc(-c4ccc(NC(=O)Nc5ccc(Cl)c(Cl)c5)cc4)c3)nc12 [TCMDC-133275] | -0.4815 | – |
| Cc1cccc2nc(-c3ccc(-c4ccc(CNCc5cnn(-c6ccccc6)n5)cc4)cc3)[nH]c12.O=C(O)C(F)(F)F [TCMDC-132974] | 25.92 | – |
| CCC1(CC)N=C(N)N=C(N)C1c1ccc(Cl)c(Cl)c1 (stereo not shown) [TCMDC-137597] | 8.83 | – |

| SMILES | % Inhibition [%] | % Inhibition (% Inhibition) [%] |
| --- | --- | --- |
| Oc1ccc(CCNCCCCCCNCCc2ccc(Br)cc2)cc1O [TCMDC-131263] | 95.59 | – |
| CCn1c(Sc2ccc(C#N)c([N+](=O)[O-])c2)nnc1-c1ccc(Cl)cc1 [TCMDC-135597] | 65 | – |
| CC(C)C[C@H](NC(=O)OC(C)(C)C)C(=O)Nc1ccc(Cc2ccc(NC(=O)[C@H](CC(C)C)NC(=O)OC(C)(C)C)cc2)cc1 [TCMDC-131866] | -6.979 | – |
| O=C(Cc1ccccc1)NC(c1ccco1)c1cc(Cl)c2cccnc2c1O (stereo not shown) [TCMDC-125561] | -24.24 | – |
| CCCCOc1ccc(/C=C/c2ccc(-c3c(C)[nH]c(C)c(Cl)c3=O)s2)cc1 [TCMDC-136086] | 60.63 | – |
| Oc1ccc2ccccc2c1CNCCC1CCCCC1 [TCMDC-137605] | -1.678 | – |
| CC(C)[C@H]1CC[C@H](C)C[C@@H]1OC(=O)N[C@@H](Cc1ccc(O)cc1)C(=O)NC1CCN(Cc2ccc(OCCCN(C)C)cc2)C1 (stereo partly drawn) [TCMDC-140497] | 106.1 | – |
| CCNc1cc(C(=O)N[C@@H](Cc2ccccc2)[C@H](O)CNC2(CC)CC2)cc(N2CCCCS2(=O)=O)c1 [TCMDC-135176] | 3.927 | – |
| CC(C)CNCc1ccc(-c2ccc(CN(C(=O)NC3CCCCC3)C3CCN(Cc4ccccc4)CC3)cc2)cc1 [TCMDC-140635] | 103.7 | – |
| O=C(Nc1ccccc1)c1cnc[nH]1 [TCMDC-123941] | -10.44 | – |
| CN(C)c1cc2c(Nc3ccc4nc(Cc5ccccc5)[nH]c4c3)ncnc2cn1 [TCMDC-137304] | -2.875 | – |
| CN(Cc1cnc2nc(N)nc(N)c2n1)c1ccc(C(=O)NC(CCC(=O)O)C(=O)O)cc1 (stereo not shown) [TCMDC-125488] | – | 31.4 |
| O=C(Nc1cccc(C(F)(F)F)c1)N1CCOC(CCN2CCC3(CCc4ccccc43)CC2)(c2ccc(Cl)c(Cl)c2)C1 (stereo not shown) [TCMDC-135340] | -5.677 | – |
| COCCNCc1cccc(-c2ccc(CN(C(=O)NC3CCCCC3)C3CCN(Cc4ccccc4)CC3)cc2)c1 [TCMDC-140636] | 84.07 | – |
| CC1CCCN(C(=O)c2cc(-c3ccccn3)nc3c(Cl)cccc23)C1 (stereo not drawn) [TCMDC-125218] | 20.47 | – |
| Cc1cnc(NC(=O)c2cn(-c3ccccc3)nc2-c2cccs2)s1 [TCMDC-124433] | 10.72 | – |
| CCOC(=O)c1c(CNc2ccncc2)n(C)c2cc(Br)c(OC(C)=O)cc12 [TCMDC-125700] | -53.66 | – |
| COCn1ccc2c3c(N)nc(N)nc3ccc21 [TCMDC-137505] | 0.2853 | – |
| CC(C)c1ccc(NC(=O)c2ccc(C(=O)NC3CCN(Cc4ccsc4)C3)cc2)cc1 (stereo not drawn) [TCMDC-136745] | -11.55 | – |
| O=C(/C=C/c1cc(C(F)(F)F)ccc1F)N1CCC(CN2CCC(c3c[nH]c4ccccc34)CC2)CC1 [TCMDC-139857] | -24.43 | – |
| O=C(Nc1ccc(O)c(-c2nc3ccccc3[nH]2)c1)c1ccc([N+](=O)[O-])cc1 [TCMDC-124222] | -7.746 | – |
| CCCCNc1nccc2ccc(-c3ccncc3)cc12 [TCMDC-136490] | -10.89 | – |
| CN(C)CCCOc1ccc(CNCc2cccc(Oc3ccc(Cl)cc3)c2)cc1 [TCMDC-140101] | 61.18 | – |

| SMILES | % Inhibition [%] | % Inhibition (% Inhibition) [%] |
| --- | --- | --- |
| CNCCCCCCOc1ccc(CC(C)NCC(O)c2cccc(C(F)(F)F)c2)cc1 (stereo not drawn) [TCMDC-131523] | 111.6 | – |
| Cc1[nH]c(C)c(-c2ccc(Oc3ccc(OC(F)(F)F)cc3)cc2)c(=O)c1Br [TCMDC-138826] | – | 69.76 |
| CC1(C)N=C(N)NC(NOCC=Cc2ccccc2)=N1 [TCMDC-131690] | -2.035 | – |
| COc1cc(OC)cc(C(=O)Nc2ccc(Nc3nc(C)cc(N(C)C)n3)cc2)c1 [TCMDC-124726] | 23.32 | – |
| COc1ccccc1NS(=O)(=O)c1cc(C(=O)Nc2ccc(N3CCOCC3)c(S(=O)(=O)Nc3ccccc3Cl)c2)ccc1Cl [TCMDC-125591] | 13 | – |
| CC(=O)Nc1nc(C(=O)Nc2ccc(-c3cccc(-c4nc5ccc(C(F)(F)F)cc5[nH]4)c3)cc2)cs1 [TCMDC-137129] | -34.14 | – |
| O=C(Nc1cccc(-c2nn3ccccc3c2-c2ccnc(Nc3ccccc3)n2)c1)c1cc(F)ccc1F [TCMDC-135823] | -54.26 | – |
| c1cc(CN2CCCCC2)cc(-c2cccc(-c3nc4ccccc4[nH]3)c2)c1 [TCMDC-133914] | -55.81 | – |
| COc1ccccc1C1CCN(CCCCNC(=O)c2ccc(NC(=O)c3ccc(Cl)cc3)cc2)CC1 [TCMDC-138239] | 21.16 | – |
| Cc1ccc(S(=O)(=O)c2nc(S(=O)(=O)c3ccccc3)sc2NCC2CCCO2)cc1 (stereo not shown) [TCMDC-124749] | 4.322 | – |
| Cc1[nH]c(C)c(-c2ccc(Oc3ccc(OC(F)(F)F)cc3)cc2)c(=O)c1Br [TCMDC-137325] | – | 14.7 |
| CC(C)N1CCN(C(=O)c2ccc(CNCCCN3CCN(c4ccccc4C(F)(F)F)CC3)s2)CC1 [TCMDC-136704] | 40.48 | – |
| Clc1nc(Cl)c2c(ccn2Cc2ccccc2)n1 [TCMDC-137801] | 10.13 | – |
| COc1cc(OC)c2c(c1Cl)O[C@]1(C2=O)C(=O)C(Cc2ccccc2)(Cc2ccccc2)C(=O)C[C@H]1C [TCMDC-131804] | 9.09 | – |
| O=S(=O)(c1cccc(F)c1)c1ccc(Nc2ncnc3cc(Br)sc23)cc1Cl [TCMDC-135626] | 18.51 | – |
| CC(C)C(=O)n1ncc2c3c(N)nc(N)nc3ccc21 [TCMDC-137841] | -14.38 | – |
| CC1(CCc2ccccc2)N=C(N)N(Cc2ccccc2)C(=O)C1c1ccc(Cl)c(Cl)c1 (stereo not drawn) [TCMDC-136509] | 88.15 | – |
| C=CCN1CCC(N(Cc2cccc(Oc3ccccc3)c2)C(=O)C(c2ccccc2)c2ccccc2)CC1 [TCMDC-139601] | 20.39 | – |
| c1ccc2sc(Sc3ncnc4sccc34)nc2c1 [TCMDC-125539] | 99.53 | – |
| O=S(=O)(Nc1cccc(CCN2CCC(N3CCCCC3)CC2)c1)c1ccccc1C(F)(F)F [TCMDC-134070] | 2.875 | – |
| N=C1SC(=Cc2cn[nH]c2-c2ccc(F)cc2)C(=O)N1c1nccs1 [TCMDC-123515] | 2.084 | – |
